Screening data deposited in PubChem by National Center for Advancing Translational Sciences (NCATS).
Only some compounds are listed: those with a hit (about 18% of all), similar ones and a draw of the others.
IL-1B inflam inh: blocks inflammasome-driven IL-1 beta release; THP-1 LPS/ATP IL-1B secretion, AlphaLISA, 16 h; active compounds read low; activity change, % at 57.5 µM; 360,000 tested, 4.7% active; in the data active = activity change below about -50%; inconclusive = mostly about -30% to -49%
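THP-1 cells pretreated 1 hr with compounds (up to 57.5 uM final), then stimulated with LPS (250 ng/mL final) plus ATP (1.25 mM final); secreted IL-1B measured by AlphaLISA after 16 hr, decreased signal indicating inhibition.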
CtBP-E1A inh: inhibitors of CtBP/E1A interaction. AlphaScreen GST-E1A/His-CtBP binding, 1536-well; active compounds read low. activity change, % (concentration not given with the values). 340,000 tested, 0.49% active. AID 651724; in the data active = activity change below about -65%; inconclusive = mostly about -30% to -63%
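GST-E1A and His-tagged CtBP (125 nM each as 5X stock) were preincubated with pin-transferred compound for 2 h at 37 °C in the dark, then glutathione donor and nickel acceptor beads were added for 1 h before AlphaScreen reading.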
DT40 TDP1 CPT: growth inhibition of DT40 Tdp1-/-;hTDP1 cells with camptothecin (screen for TDP1 inhibitors); chicken DT40 Tdp1-/-;hTDP1 cells + 20 nM CPT, ATP luminescence, 48 h; Potency, µM (highest dose often 46.2 µM), inactives show top-dose activity change, negative = growth inhibition, most hits filed as inhibitors; 420,000 tested, 12% active; note: potency is the fitted concentration of half-maximal effect; nearly all actives have a fitted effect of over 55% in size
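Chicken DT40 Tdp1-/- cells stably complemented with human TDP1 were seeded at 400 cells/well in medium containing 20 nM camptothecin, exposed to pin-transferred compounds, and grown at 37 °C for at least 48 hr. Viability was read as ATP luminescence.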
Six1-Eya2 inh: inhibitors of human Six1/Eya2 interaction | Q15475+O00167 | AlphaScreen GST-Six1/His-Eya2 binding, biochemical; active compounds read low | activity change, % (test concentration not listed) | 360,000 tested, 0.56% active | AID 651725; in the data active = activity change below about -65%; inconclusive = mostly about -30% to -63%
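Compounds are tested against tagged Six1 and Eya2 proteins bridged by glutathione donor and nickel acceptor beads; after a one-hour incubation at 37 °C without light, AlphaScreen emission is recorded.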
TDP1 cell noCPT: qHTS for Inhibitors of human tyrosyl-DNA phosphodiesterase 1 (TDP1): qHTS in cells in absence of CPT | DT40 Tdp1-/- hTDP1 cells, no CPT, ATP luminescence, 48 h | Potency, µM (titrated, usually from 46.2 µM), for inactives: at the highest dose activity change, negative = growth inhibition, usual class: inhibitors | 420,000 tested, 15% active; note: potency is the fitted concentration of half-maximal effect; nearly all actives have a fitted effect of over 55% in size
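Stably hTDP1-transfected Tdp1-null chicken DT40 cells were treated with library compounds minus camptothecin and grown for at least 48 hr at 37 °C, after which cellular ATP was quantified by luminescence.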
TDP1 inh: blocks human tyrosyl-DNA phosphodiesterase 1. recombinant TDP1, AlphaScreen DNA substrate cleavage. Potency, µM (doses to about 130 µM), without a hit: top-dose activity change, negative = inhibition, usual class: inhibitors. 350,000 tested, 0.28% active. AID 485290; note: potency is the fitted concentration of half-maximal effect; nearly all actives have a fitted effect of over 40% in size
Target sequence (Q9NUW8 whole entry, looked up): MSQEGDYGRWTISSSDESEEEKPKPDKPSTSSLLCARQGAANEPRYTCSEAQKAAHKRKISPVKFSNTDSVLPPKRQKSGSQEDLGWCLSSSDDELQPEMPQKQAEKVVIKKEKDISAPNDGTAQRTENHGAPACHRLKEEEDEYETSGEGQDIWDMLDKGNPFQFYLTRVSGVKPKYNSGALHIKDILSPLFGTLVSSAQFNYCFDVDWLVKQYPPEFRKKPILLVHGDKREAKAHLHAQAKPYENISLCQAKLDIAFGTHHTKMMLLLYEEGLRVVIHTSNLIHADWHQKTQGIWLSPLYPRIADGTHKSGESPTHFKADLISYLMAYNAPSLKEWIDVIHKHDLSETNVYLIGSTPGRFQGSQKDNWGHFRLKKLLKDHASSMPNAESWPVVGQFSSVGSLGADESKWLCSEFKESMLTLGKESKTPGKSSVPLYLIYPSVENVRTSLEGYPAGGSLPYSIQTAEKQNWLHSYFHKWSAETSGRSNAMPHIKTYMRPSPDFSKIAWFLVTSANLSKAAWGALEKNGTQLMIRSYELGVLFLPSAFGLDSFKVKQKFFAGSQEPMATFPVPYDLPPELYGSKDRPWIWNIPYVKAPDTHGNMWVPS
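AlphaScreen read-out: signal falls as enzyme removes the 3' tyrosine-FITC from a 5'-biotinylated DNA oligo (15 nM, 5 min, RT). Enzyme was E. coli-made recombinant Tdp1 at 1 nM, exposed to compound for 15 min beforehand; beads 10 ug/ml, 10 min.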
Numbers without * were called inactive; ? = inconclusive; / = no result shown; [ ] = another dose, or the depositor's remark. Unless noted, calls come from the whole dose curve; as a rule, active = well fitted curve in the direction sought with a large enough effect; inconclusive = small, poorly fitted or top-dose-only effect, or another doubt; inactive = no such curve, though single readings can be large; an effect the other way counts as inactive or inconclusive. % is set by controls: 0 for no effect and ±100 for the full control effect.

SMILES | IL-1B inflam inh | CtBP-E1A inh | DT40 TDP1 CPT | Six1-Eya2 inh | TDP1 cell noCPT | TDP1 inh
COC(=O)CNC(=O)c1cc(OC)cc(OC)c1 | 9.1 | 11.2 | 2.1% | 1.7 | -0.6% | 2.4%
COc1cc(OC)cc(-n2c(=O)[nH]c3cc(C(=O)NCCc4ccc(C)cc4)ccc3c2=O)c1 | / | / | -16.4% | / | -3.8% | 5.9%
Cc1ccc2nc(N3CCN(C(=O)c4ccccc4F)CC3)c(C#N)cc2c1 | -4.0 | 8.6 | ? | 1.4 | ? | /
Cc1ccc(N(CC(=O)Nc2ccc(C)cn2)S(=O)(=O)c2c(C)nn(C)c2C)cc1 | -2.1 | -6.1 | -11.8% | -1.8 | -19.4% | 6.6%
CC1C(=O)N(Cc2cn(CCC3OCCO3)nn2)CCS(=O)(=O)N1Cc1ccc(-c2cccc(N(C)C)c2)cc1 (stereo unspecified) | -6.4 | -8.0 | 9.2µM* | ? | 16.4µM* | /
CC/C(C)=N\Nc1nc(-c2cc3cc(OC)ccc3oc2=O)cs1 | -5.5 | 3.0 | ? | 17.4 | 18.4µM* | /
COc1cc(OC)cc(C(=O)NCC(=O)NC(C)c2ccccc2)c1 (stereo unspecified) | -27.1 | -11.4 | -10.2% | -2.9 | -0.3% | /
CCCCN(C)CCNC(=O)c1ccc2c(=O)n(CCc3ccccc3)c(=O)[nH]c2c1 | / | / | 13µM* | / | 23.1µM* | 2.9%
CCCCOc1ccc(C(=O)CCN2CCOCC2)cc1 | -103.5* | 19.4 | 5.17µM* | 5.1 | 6.51µM* | 5.1%
CC(=O)Nc1ccccc1-c1nc2ccc(C(=O)N3CCN(c4cc(C)ccc4C)CC3)cc2[nH]c1=O | -4.3 | 0.8 | ? | -0.9 | 14.6µM* | 4.9%
CC1(C(=O)Nc2nccs2)CCN1C(=O)C1(c2ccccc2)CC1 (stereo unspecified) | -11.8 | -0.7 | -23.7% | -1.1 | -25.8% | /
Cc1[nH]c2ccccc2c1C(c1ccccc1)c1ccc(Cl)s1 (stereo unspecified) | / | / | ? | / | ? | 6.4%
COc1ccc(S(=O)(=O)N(C)C[C@H]2Oc3ccc(NC(=O)Cc4cn(C)c5ccccc45)cc3C(=O)N([C@@H](C)CO)C[C@@H]2C)cc1 | -2.1 | -6.8 | ? | -7.7 | 14.6µM* | 3.1%
CC1CC1C(=O)Nc1nc2ccc(Cl)cc2s1 (stereo unspecified) | 20.7 | 2.0 | ? | -4.2 | ? | /
CCOc1ccc(NC(=O)CSc2nnc3c(n2)[nH]c2ccc(S(=O)(=O)N4CCCCC4)cc23)cc1 | / | / | 12.6µM* | / | 15.8µM* | /
O=C(Nc1ccccc1)NC1CCCCCCC1 | ? | 5.0 | ? | -2.9 | 29.1µM* | /
COc1nccc(-c2c(-c3ccc(F)cc3)ncn2C2CCC(O)CC2)n1 (stereo unspecified) | / | / | -28.8% | / | -17.2% | 12.8%[56.1 µM]
Cn1cccc1/C=C1\SC(=Nc2ccc(O)cc2)NC1=O | 131.7 | -6.4 | 0.0411µM* | -18.6 | 0.0231µM* | 5.0%
NC(Cc1ccc(C(F)(F)F)cc1)c1csc(NC(=O)Nc2ccccc2Cc2ccccc2)n1 (stereo unspecified) | -60.6* | 0.8 | ? | -1.6 | 23.1µM* | /
CCc1c(C)nc2ccc(Br)cc2c1SCCC#N | -182.9* | 8.9 | ? | 0.2 | ? | 0.0%
Cc1ccn2c(C(=O)N/N=C\c3cccs3)c(C)nc2c1 | 17.6 | -5.8 | -11.1% | -8.4 | -19.9% | 2.6%
COC(=O)c1c(C)[nH]c(C(=O)CN(C)CC(=O)Nc2cccc(F)c2)c1C | -15.4 | 18.4 | -23.6% | 0.6 | 14.6µM* | 5.2%
Cc1cc(-c2csc(Nc3ccccn3)n2)ccc1F | -57.6* | -26.1 | ? | -8.6 | 20.6µM* | /
C(=C\c1ccccc1)/CN1CCN(C(c2nnnn2Cc2ccccc2)C2CC2)CC1 (stereo unspecified) | ? | -13.9 | 16.4µM* | -16.1 | 16.4µM* | /
Nc1ccn(Cc2ccccc2)n1 | 5.9 | -8.1 | 4.0% | 0.9 | 2.9% | -1.3%
SMILES | IL-1B inflam inh | CtBP-E1A inh | DT40 TDP1 CPT | Six1-Eya2 inh | TDP1 cell noCPT | TDP1 inh
CCOC(=O)N1CCN(C(=O)c2ccc3c(=O)n(CCC4=CCCCC4)c(=O)[nH]c3c2)CC1 | ? | -2.5 | 16.4µM* | 1.2 | 18.4µM* | 3.9%
O=C(NN1C(=O)/C(=C/c2ccc(O)cc2)SC1=S)c1ccccc1O | -8.8 | / | -1.7% | -22.9 | ? | /
COc1ccc(-c2ocnc2C(=O)Nc2ccccc2N2CCCCC2)cc1 | 5.5 | 0.0 | ? | 0.0 | ? | -5.7%
O=C(COc1ccc(F)cc1)NCc1ccc2c(c1)CCN2C(=O)c1ccc(F)cc1 | / | / | -18.5% | / | -23.4% | -1.5%
O=C(NCCC(=O)N1CCN(c2ccccc2O)CC1)c1ccc(Br)cc1 | -7.7 | -18.7 | ? | 2.3 | -29.8% | 0.7%
CN(c1ccccc1)S(=O)(=O)c1ccc(NC(=O)c2nc(S(C)(=O)=O)ncc2Cl)cc1 | -95.6* | -3.6 | 0.651µM* | -2.3 | 0.581µM* | 3.8%
C/C(=N\NC(=S)NCCc1ccccc1)c1cccs1 | 36.6 | -23.9 | 5.17µM* | -26.2 | 5.17µM* | -2.8%
O=C(C[C@@H]1C/C=C\C[C@H](Cc2ccc(F)cc2)C(=O)OC[C@H]2CCCN2C1=O)N[C@H](CO)Cc1ccccc1 | -18.6 | 1.6 | 13µM* | 3.5 | 14.6µM* | 0.8%
Brc1cccc(-c2nnc3sc(CN4CCCCC4)cn23)c1 | -1.6 | -1.5 | ? | 3.4 | ? | 1.9%
COc1ccc([N+](=O)[O-])cc1N(CC(=O)N(C)C)S(C)(=O)=O | 3.1 | / | 2.6% | 9.8 | -0.3% | 6.1%
Cc1cccc(C)c1OCc1nnc(SCC(=O)NCc2ccccc2)o1 | 0.0 | 4.4 | ? | 2.7 | -20.5% | -4.5%
Cc1cc(F)ccc1S(=O)(=O)Nc1ccccc1C(=O)N1CCCC1 | 18.1 | 0.2 | 2.4% | 5.0 | 17.2% | 2.5%
CC(C)c1ccccc1NC(=O)CNCCc1ccc(C(F)(F)F)cc1 | -6.2 | / | ? | 5.6 | 25.9µM* | /
O=C(CN1CCOCC1)Nc1nc(-c2ccc(Cl)cc2)cs1 | ? | -2.5 | 16.4µM* | 3.8 | 20.6µM* | /
